These results are taken from the supplement of paper PMC11172423.

For assay [1], the system named is Falciformispora senegalensis CBS197.79. Kind of assay: growth relative to untreated control; higher = less inhibition, active = 20 or less. An outline of the steps: (§1)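 Growth was expressed as metabolic activity relative to the untreated growth control, with both corrected using a blank of medium plus dye. Hyphal fragments of M. mycetomatis MM55 or F. senegalensis CBS197.79 were suspended to 68–72% transmission at 660 nm in colourless RPMI 1640 containing L-glutamine and MOPS. In 96-well plates they were exposed to compound at 100 or 25 µM for 7 days at 37 °C, and viability was read with MTS (2 h, 490 nm) or resazurin (600 nm).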

For assay [2], the system named is Madurella mycetomatis MM55. Described as above. The method, boiled down:
as §1

Take `Cc1ccc(-c2c3c(nc4sc(C(=O)Nc5ccc(F)cc5)c(N)c24)CCC3)cc1`: the growth was 81.3% (inactive) in assay [1] (25 µM), 89.6% (inactive) in assay [1] (100 µM), 110% (inactive) in assay [2] (25 µM) and 122% (inactive) in assay [2] (100 µM).

For `C[C@@H](c1nc(-c2ccc(C#N)cc2)cs1)[C@](O)(Cn1cncn1)c1ccc(F)cc1F`, the growth in assay [1] (25 µM) was 49.9% (inactive); in assay [1] (100 µM) it was 52.3% (inactive); in assay [2] (25 µM), 3.04% (active); in assay [2] (100 µM), 5.78% (active).

In the case of `CC(C)NCc1cccc(-c2ccc(NC(=O)c3cccc(C#N)c3)cc2)c1`, the growth in assay [1] (25 µM) is 86.2% (inactive); in assay [1] (100 µM) it was 27.9% (inactive); in assay [2] (25 µM), 87.5% (inactive); in assay [2] (100 µM), 5.95% (active).

Consider `Nc1nc(C2CC2)cn1CC(O)c1ccc(Cl)cc1Cl` (stereo unspecified), for which the growth is 86% (inactive) in assay [1] (25 µM), 73.7% (inactive) in assay [1] (100 µM), 83.6% (inactive) in assay [2] (25 µM) and 83.2% (inactive) in assay [2] (100 µM).

As for `O=C(CCCN1CCC(O)(c2ccc(Cl)cc2)CC1)c1ccc(F)cc1`, the growth in assay [1] (25 µM) is 103% (inactive); in assay [1] (100 µM) it was 14.2% (active); in assay [2] (25 µM), 76.2% (inactive); in assay [2] (100 µM), 4.14% (active).

For `COCC[C@H](NC(=O)c1cc2ccc(C(F)(F)F)cc2[nH]1)c1ccccc1`, the growth was 95.1% (inactive) in assay [1] (25 µM), 92.9% (inactive) in assay [1] (100 µM), 30.3% (inactive) in assay [2] (25 µM) and 52.2% (inactive) in assay [2] (100 µM).

Consider `C[C@H](/N=C(\N)c1cc2c(F)cc(F)cc2[nH]1)c1ccccc1`, for which the growth in assay [1] (25 µM) is 98.5% (inactive); in assay [1] (100 µM), 15.3% (active); in assay [2] (25 µM) it was 35% (inactive); in assay [2] (100 µM) it was 5.98% (active).

As for `C[C@H](NC(=O)c1cc2ccc(F)cc2[nH]1)c1ccccc1`, the growth in assay [1] (25 µM) is 91.5% (inactive); in assay [1] (100 µM), 101% (inactive); in assay [2] (25 µM), 83.1% (inactive); in assay [2] (100 µM), 82.5% (inactive).

On to `C[C@H](NC(=O)c1cc2nc(C(F)(F)F)ccc2[nH]1)c1ccccc1`, for which the growth in assay [1] (25 µM) was 88.2% (inactive); in assay [1] (100 µM), 95.9% (inactive); in assay [2] (25 µM), 86.1% (inactive); in assay [2] (100 µM), 56.8% (inactive).

As for `S=C(NCc1ccc2c(c1)OCO2)N1CCN(c2ncnc3c2oc2ccccc23)CC1`, the growth was 113% (inactive) in assay [1] (25 µM), 106% (inactive) in assay [1] (100 µM), 73.4% (inactive) in assay [2] (25 µM) and 77.9% (inactive) in assay [2] (100 µM).

As to `Cc1nc2ccccc2n1Cc1ccc(Cl)cc1`, the growth in assay [1] (25 µM) is 106% (inactive); in assay [1] (100 µM), 76.5% (inactive); in assay [2] (25 µM) it was 76.5% (inactive); in assay [2] (100 µM) it was 5.04% (active).

`Cc1cc(C)c2cc(C(=O)N[C@@H](C)c3ccccc3)[nH]c2c1`: the growth is 86.1% (inactive) in assay [1] (25 µM), 87.5% (inactive) in assay [1] (100 µM), 7.91% (active) in assay [2] (25 µM) and 69.4% (inactive) in assay [2] (100 µM).

As to `CC(C)(C)[S@@](=O)N1Cc2cc(C(=O)NCCc3ccncc3)nc(-c3cccc(-c4ccccc4)c3)c2[C@H]1CCO`, the growth in assay [1] (25 µM) was 82.6% (inactive); in assay [1] (100 µM) it was 102% (inactive); in assay [2] (25 µM), 67.6% (inactive); in assay [2] (100 µM) it was 52.9% (inactive).

In the case of `COc1ccc2c(c1)c(CC(=O)O)c(C)n2C(=O)c1ccc(Cl)cc1`, the growth in assay [1] (25 µM) was 111% (inactive); in assay [1] (100 µM), 104% (inactive); in assay [2] (25 µM), 79.7% (inactive); in assay [2] (100 µM), 80.8% (inactive).

Consider `Nc1nc2ccccc2n1CC(O)c1ccc(Cl)cc1Cl` (stereo unspecified), for which the growth in assay [1] (25 µM) was 82.1% (inactive); in assay [1] (100 µM), 30.8% (inactive); in assay [2] (25 µM), 95.4% (inactive); in assay [2] (100 µM), 6.46% (active).

Consider `CC[C@H](C)[C@H]1O[C@]2(CC[C@@H]1C)C[C@@H]1C[C@@H](C/C=C(\C)[C@@H](O[C@H]3C[C@H](OC)[C@@H](O[C@H]4C[C@H](OC)[C@@H](O)[C@H](C)O4)[C@H](C)O3)[C@@H](C)/C=C/C=C3\CO[C@@H]4[C@H](O)C(C)=C[C@@H](C(=O)O1)[C@]34O)O2`, for which the growth in assay [1] (25 µM) is 93.9% (inactive); in assay [1] (100 µM), 106% (inactive); in assay [2] (25 µM) it was 73.2% (inactive); in assay [2] (100 µM), 83.5% (inactive).

`COC(=O)[C@@]1(c2ccc(C)cc2)C[C@H]1CN1CCC(O)(c2ccccc2)CC1`: the growth in assay [1] (25 µM) is 95.2% (inactive); in assay [1] (100 µM), 97.4% (inactive); in assay [2] (25 µM) it was 77.2% (inactive); in assay [2] (100 µM), 72.2% (inactive).

As to `Cc1cc(OCCN2CCOCC2)nn1-c1ccc2ccccc2c1`, the growth in assay [1] (25 µM) is 105% (inactive); in assay [1] (100 µM) it was 103% (inactive); in assay [2] (25 µM), 85.8% (inactive); in assay [2] (100 µM), 65% (inactive).

Take `CCN1CCN(Cc2ccc(-c3cc4c(N[C@H](C)c5ccccc5)[nH]cnc-4n3)cc2)CC1`: the growth is 78.1% (inactive) in assay [1] (25 µM), 49.3% (inactive) in assay [1] (100 µM), 97.8% (inactive) in assay [2] (25 µM) and 46.8% (inactive) in assay [2] (100 µM).

As to `Cc1nc(NCc2ccc(F)cc2)nc(NCC(C)(C)C)c1C`, the growth is 15.9% (active) in assay [1] (25 µM), 17.8% (active) in assay [1] (100 µM), 6.77% (active) in assay [2] (25 µM) and 5.94% (active) in assay [2] (100 µM).

As for `CN(C)C1CC(NC(=O)c2ccc(Nc3nccc(-c4ccc(Cl)c(C(F)(F)F)c4)n3)cc2)C1` (stereo unspecified), the growth in assay [1] (25 µM) was 96.6% (inactive); in assay [1] (100 µM), 102% (inactive); in assay [2] (25 µM), 7.71% (active); in assay [2] (100 µM) it was 6.2% (active).

In the case of `Clc1ccc2ncc(-c3cccc(NC4CCNC4)n3)n2c1` (stereo unspecified), the growth in assay [1] (25 µM) was 92% (inactive); in assay [1] (100 µM), 83.1% (inactive); in assay [2] (25 µM), 78.8% (inactive); in assay [2] (100 µM), 56.6% (inactive).

For `N#C/C(C(=O)c1ccccc1Cl)=C1\NC(c2ccccc2)=CS1`, the growth in assay [1] (25 µM) was 90.5% (inactive); in assay [1] (100 µM), 100% (inactive); in assay [2] (25 µM) it was 79.7% (inactive); in assay [2] (100 µM), 45.4% (inactive).

`CCO[C@@H]1[C@@H](OC)[C@H](C)O[C@@H](O[C@@H]2C[C@H]3CC[C@@H]4[C@@H](C=C5C(=O)[C@H](C)[C@@H](O[C@H]6CC[C@H](N(C)C)[C@@H](C)O6)CCC[C@H](CC)OC(=O)C[C@H]54)[C@@H]3C2)[C@@H]1OC`: the growth is 96.5% (inactive) in assay [1] (25 µM), 85.7% (inactive) in assay [1] (100 µM), 107% (inactive) in assay [2] (25 µM) and 128% (inactive) in assay [2] (100 µM).
